Screens: PubChem, National Center for Advancing Translational Sciences (NCATS)
Pf growth 48h: inhibits P. falciparum growth in the first generation, 48 h; P. falciparum luciferase growth in erythrocytes, 48 h; Potency, µM (titrated, usually from 28.7 µM), inactives show top-dose activity change, negative = inhibition, actives largely listed as inhibitors; 310,000 compounds, 5.9% hits; note: % is set by controls: 0 for no effect and ±100 for the full control effect
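Cell-based growth assay: transgenic P. falciparum expressing firefly luciferase, cultured in red cells within RPMI 1640 containing 0.5% w/v Albumax, 24 mM bicarbonate and gentamycin. A drop in luciferase activity indicates inhibition.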
SARS PLP yeast: SARS-CoV PLP inhibition in yeast | S. cerevisiae expressing SARS-CoV PLpro, growth rescue | Potency, µM (top dose mostly 32.9 µM), without a hit: at the highest dose activity, positive = growth rescue, actives largely listed as activators | 330,000 compounds, 0.19% hits; calls by dose curve; note: 0% is about no effect; nearly all actives have a fitted effect of over 55% in size
AmpC inh no detg: inhibitors of E. coli AmpC beta-lactamase without detergent; P00811; AmpC nitrocefin hydrolysis, absorbance 480 nm, 0.0001% Triton; Potency, µM (top dose mostly 57.1 µM), without a hit: at the top dose activity change, negative = inhibition, hits mostly inhibitors; 330,000 compounds, 0.52% hits; AID 485341;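 note: plate controls were no compound for no effect and no enzyme for full effect; nearly all actives have a fitted effect of over 20% in size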
Target sequence (P00811 whole entry, looked up): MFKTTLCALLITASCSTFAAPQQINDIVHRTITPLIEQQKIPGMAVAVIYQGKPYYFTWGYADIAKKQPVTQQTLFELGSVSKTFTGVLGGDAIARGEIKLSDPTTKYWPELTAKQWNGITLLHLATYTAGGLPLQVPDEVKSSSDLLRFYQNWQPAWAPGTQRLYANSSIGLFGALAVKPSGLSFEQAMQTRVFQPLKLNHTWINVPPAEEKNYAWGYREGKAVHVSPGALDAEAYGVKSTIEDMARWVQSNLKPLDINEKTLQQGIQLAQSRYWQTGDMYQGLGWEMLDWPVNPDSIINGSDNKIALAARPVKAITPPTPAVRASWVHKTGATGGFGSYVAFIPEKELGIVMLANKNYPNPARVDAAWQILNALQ
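AmpC (5.3 nM in the dispensed reagent) in 20 mM phosphate pH 7.0 with 0.01% (detergent screen) or 0.0001% Triton X-100 was preincubated with compounds for 15 min at room temperature. Nitrocefin was then added from an 800 uM solution, and hydrolysis was followed at 480 nm.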
Sm TGR inh: blocks Schistosoma mansoni thioredoxin glutathione reductase; purified TGR, DTNB reduction, TNB absorbance 405 nm; Potency, µM (top dose mostly 114 µM), for inactives: at the top dose activity change, negative = inhibition, most hits filed as inhibitors; 360,000 compounds, 3% hits; note: % is set by controls: 0 for no effect and ±100 for the full control effect; nearly all actives have a fitted effect of over 60% in size
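Kinetic colorimetric format: TGR-catalysed, NADPH-driven DTNB reduction monitored via TNB absorbance. Enzyme dispensed at 20 nM; compound exposure 15 min at room temperature before reaction start.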
AmpC inh detg: inhibitors of E. coli AmpC beta-lactamase with detergent. AmpC hydrolysis of nitrocefin, absorbance 480 nm, 0.01% Triton. Potency, µM (highest dose often 114 µM), for the others: at the top dose activity change, negative = inhibition, most hits filed as inhibitors. 370,000 compounds, 0.041% hits. P00811;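 note: 0% = no-compound wells and -100% = no-enzyme wells; nearly all actives have a fitted effect of over 25% in size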
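AmpC (5.3 nM in the dispensed reagent) in 20 mM phosphate pH 7.0 with 0.01% (detergent screen) or 0.0001% Triton X-100 was preincubated with compounds for 15 min at room temperature. Nitrocefin was then added from an 800 uM solution, and hydrolysis was followed at 480 nm.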
Pf growth 96h: P. falciparum growth inhibition at 96 hour, primary screen for plastid delayed-death inhibitors | Potency, µM (highest dose often 28.7 µM), inactives show top-dose activity change, negative = inhibition, actives largely listed as inhibitors | P. falciparum luciferase reporter growth, 96 h | 320,000 compounds, 6.9% hits; note: % is set by controls: 0 for no effect and ±100 for the full control effect
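Delayed-death screen, second-generation endpoint: infected erythrocytes, 2% hematocrit, 0.05% parasitemia final; 96 hours at 37 C, 5% CO2; luciferase detection reagent; luminescence decrease equals reduced growth.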
An asterisk follows results filed as active; u = inconclusive; x = no result given; ! = not active in a repeat. The list is not random: actives were taken first. Their share in the collection is about 12%. Unless noted, calls come from the whole dose curve; as a rule, active = well fitted curve in the direction sought with a large enough effect; inconclusive = small, poorly fitted or top-dose-only effect, or another doubt; inactive = no such curve, though single readings can be large; an effect the other way counts as inactive or inconclusive. Potency is the fitted concentration of half-maximal effect.

SMILES | Pf growth 48h | SARS PLP yeast | AmpC inh no detg | Sm TGR inh | AmpC inh detg | Pf growth 96h
O=C(CCNS(=O)(=O)c1ccc(Cl)cc1)N1CCN(c2ccccn2)CC1 | -14% | 1% | 20% | 5% | -5% | 107%
Cc1cc(C)c(S(=O)(=O)N2CCN(C(=O)c3cc4ccccc4oc3=O)CC2)c(C)c1 | u | 1% | 5% | -2% | 0% | u
COc1ccc(NC(=O)c2c(Nc3ccccc3)sc(C(=O)c3ccc(F)cc3)c2N)cc1 | u | -10% | -45% | -11% | -6% | x
CCc1ccc(NCc2cc3cc4c(cc3n(CC(=O)Nc3ccccc3OC)c2=O)OCCO4)cc1 | x | x | x | -31% | -3% | x
COc1ccc2cc(CNc3ccc(C)cc3)c(=O)n(CC(=O)Nc3cccc(C(F)(F)F)c3)c2c1 | x | x | x | 13% | 2% | x
CCn1c(=O)sc2cc(NS(=O)(=O)c3ccc(F)c(C)c3)ccc21 | x | x | x | 1% | 12% | x
Brc1ccc(-c2ccc(CNCc3ccccn3)o2)cc1 | -32% | 3% | 38% | 40µM* | u | u
COC(=O)c1cc(C(=O)OC)cc(N2C(=O)CC(Sc3nc(C)cc(C)n3)C2=O)c1 (configuration not stated) | -9% | -2% | 31% | u | 3% | x
CCc1ccc(-n2c(=O)c3sc4ccccc4c3n(CC(=O)N3CCCC3)c2=O)cc1 | x | x | x | 1% | -3% | x
COc1ccc(C(=O)c2c(N)sc3c2CCN(C(=O)OC(C)(C)C)C3)cc1 | 13µM* | 0% | -19% | u | u | u
COc1ccc(-c2cc(-c3ccccc3)nc(SCC(=O)Nc3nccs3)c2C#N)cc1 | 18% | 19% | -25% | -2% | -9% | u
Cc1ccccc1-c1nn2c(-c3ccccc3)nnc2s1 | u | -8% | 14% | -6% | u | 9.3µM*
O=C(CCCn1c(=O)[nH]c2ccsc2c1=O)N1CCCCC1 | 29% | 6% | -10% | 3% | -4% | 13%
CCN(CC)c1nc2c(S(=O)(=O)c3ccc(C)cc3)nnn2c2ccsc12 | x | x | x | 8% | 4% | x
Cc1coc(=N)n1CC(=O)c1ccc(Cl)cc1 | 20% | -1% | -2% | 40µM* | 3% | 18%
Cc1ccc(CNC(=O)CSc2nc3c(sc4ccccc43)c(=O)n2CCCN2CCCC2)cc1 | 10µM* | -1% | 82% | -6% | -5% | 25%
COc1cccc(CN(C)C(=O)CN2C(=O)NC(c3ccccc3)(c3ccccc3)C2=O)c1OC | u | 11% | 50% | -7% | -12% | 12µM*
CCOC(=O)[C@H]1[C@H]2COc3ccc(C)cc3[C@@H]2N2C(=O)c3ccc(Cl)cc3NC(=O)[C@@]12C | x | 5% | -12% | x | x | x
COc1ccc(N2C(N)=C(C#N)C(c3cccnc3)C3=C2CC(C)(C)CC3=O)cc1 (configuration not stated) | u | -3% | -3% | 10µM* | -2% | -17%
Cc1ccc(C(=O)NCC(c2ccc3c(c2)OCO3)N2CCN(c3ccc(F)cc3)CC2)cc1 (configuration not stated) | x | x | x | -3% | 15% | x
O=C(NCC1CCCO1)C(c1cccs1)N(Cc1ccccc1Cl)C(=O)c1ccc(-c2ccccc2)[nH]1 (configuration not stated) | 5.2µM* | 1% | 54% | -8% | -5% | 19%
COc1ccc(C2CCCN2C(=S)Nc2cccc(C)c2C)cc1OC (configuration not stated) | 12µM* | -3% | 1% | -17% | 4% | u
CNc1c(NC(=O)COc2ccc(Cl)cc2)c(=O)oc2ccccc12 | 10µM* | -4% | -32% | 0% | -1% | u
Cc1[nH]c2ccc(OC(F)(F)F)cc2c1CCNCc1ccc(Cl)cc1 | u | -4% | 1% | -16% | -8% | u
CCOC(=O)C(NC(=O)c1cccc(Cl)c1)(Nc1sc2c(c1C(N)=O)CCC2)C(F)(F)F (configuration not stated) | u | 1% | -49% | 40µM* | u | u
SMILES | Pf growth 48h | SARS PLP yeast | AmpC inh no detg | Sm TGR inh | AmpC inh detg | Pf growth 96h
CCCCc1ccc(NC(=O)N2CCNC(=O)C2CC(=O)Nc2ccsc2C(=O)OC)cc1 (configuration not stated) | -21% | -3% | 166% | -16% | -1% | 10%
O=C(C[n+]1ccc(/C=N/O)cc1)NC1CCCCC1 | 10µM* | -4% | -2% | 0% | 5% | -38%
Clc1cccc(N2CCNCC2)c1 | u | -2% | -13% | -29% | u | 13µM*!
CC1=C(C(=O)OC2CCCC2)C(c2coc3ccccc3c2=O)C2=C(CC(C)(C)CC2=O)N1 (configuration not stated) | 4.1µM* | -2% | 83% | 0% | 0% | u
COc1cc2c(cc1OC)C(c1ccccc1N)=NCC2 | 2.9µM* | 0% | -1% | -3% | 0% | 1µM*
COc1ccc(Nc2ccc(S(=O)(=O)N3CCCCC3)cc2[N+](=O)[O-])cc1OC | u | 4% | 82% | -4% | -10% | 13µM*
CCCCN(C)Cc1c(C(=O)N2CCc3ccccc3C2)nc2ccc(Cl)cn12 | u | 0% | 37% | 45µM* | -5% | -9%
COc1ccc(N2CCN(CC(O)COCCOc3ccc(Br)cc3)CC2)cc1 (configuration not stated) | -8% | -38% | 204% | -10% | -7% | -28%
CC(C)CN1CCN(CCCc2ccccc2)C(CCO)C1 (configuration not stated) | u | -3% | -10% | -6% | u | 9.3µM*
CCCCc1ccc(/C(C)=N/NC(=O)C2CCCC2)cc1 | 42% | -4% | -22% | 0% | u | u
COc1ccc(NC(=O)Nc2cccc3c2O[C@H](CN(C)C(=O)Nc2c(C)noc2C)[C@@H](C)CN([C@H](C)CO)C3=O)cc1 | x | -10% | 16% | x | x | x
O=c1cc(CSc2nnc(COc3cccc4ccccc34)o2)c2ccccc2[nH]1 | 79% | 0% | -19% | -9% | 2% | 12µM*
CCOC(=O)CCc1nc2ccccc2[nH]c1=O | 4% | -5% | -16% | 4% | -3% | -18%
Cc1cccc(OCC(=O)Nc2cc(C)ccc2O)c1 | 12µM* | -10% | -25% | 12% | -11% | u
CC1=C(c2ccc(C)cc2)S(=O)(=O)NC1=NCc1cccc(F)c1 | x | x | x | 0% | -9% | x
O=C(Nc1ccc2nc(-c3ccc(Br)o3)[nH]c2c1)c1cccs1 | u | -7% | -31% | 25µM* | -11% | u
O=C(Cn1cc2c(n1)CCCC2)NCC1CCCO1 (configuration not stated) | x | 1% | -9% | -25% | -14% | 32%
Cc1cccc(OCC(=O)Nc2cc(C)c(C)cc2O)c1 | 3.7µM* | -4% | -27% | 0% | -11% | -19%
